{"source": "ChEMBL document CHEMBL3988442", "about": "“University of Dundee, Small-Polar-MMV Screening Library” (2021)", "note": "About 950 (1.4%) of roughly 69,000 compounds showed an effect of 50% or more. The entries come from a sample that favours strong results as a whole.", "data": [{"test_system": "Mycobacterium tuberculosis", "assay": "Cornell M. t heat shock assay; further: in the data most compounds retested in dose-response had high values", "assay_type": "functional, organism-based", "parameters": "dose or concentration left out as unconfirmed", "units": {"Percent Effect": "%"}, "values": [{"smiles": "Cc1cc(C2CCCN(CC(=O)N3CCCc4ccccc43)C2)n[nH]1", "note": "(configuration not stated)", "Percent Effect": -30.42}, {"smiles": "C[C@@H]1CN(Cc2cc(C3CCCCC3)no2)CC[C@@]1(O)C1CC1", "Percent Effect": -30.44}, {"smiles": "CN(C)CCN(C(=O)Cc1ccc2c(c1)OCCO2)C1CCN(C)CC1.O=C(O)CC(O)(CC(=O)O)C(=O)O", "Percent Effect": -33.14}, {"smiles": "O=C(NCC1CC1)[C@H]1C[C@H]2OCC[C@H]2N(CCc2ccccc2)C1.O=C(O)C(F)(F)F", "Percent Effect": -0.2328}, {"smiles": "COCC1CN(c2ccc(C)nn2)Cc2cnn(C)c21.O=C(O)C(F)(F)F.O=C(O)C(F)(F)F", "note": "(configuration not stated)", "Percent Effect": 33.23}, {"smiles": "Cn1cc(CNC2CCCOc3c2ccc2ccccc32)cn1", "note": "(configuration not stated)", "Percent Effect": 11.28}, {"smiles": "CS(=O)(=O)N[C@@H]1CCO[C@]2(CCN(C(=O)c3cscn3)C2)C1", "Percent Effect": -9.704}, {"smiles": "CC(=O)N1CC2(CCNCC2)c2cc(Cl)ccc21.Cl", "Percent Effect": 3.682}, {"smiles": "Cc1nonc1OCCNc1ncnc2sc3c(c12)CCNC3", "Percent Effect": 19.66}, {"smiles": "Cc1nc(CN2CCCCC2Cn2cncn2)nc2ccccc12", "note": "(configuration not stated)", "Percent Effect": -16.52}, {"smiles": "COCC1c2c(cnn2C)CCN1C(=O)c1cc(C)on1.O=C(O)C(F)(F)F", "note": "(configuration not stated)", "Percent Effect": 28.69}, {"smiles": "Cc1noc(C)c1CN1C[C@@H]2COC[C@@H](C(=O)N3CCCCO3)[C@@H]2C1.O=C(O)C(F)(F)F", "Percent Effect": -3.514}, {"smiles": "Cc1nc(CN2C(=O)C[C@@H]3[C@@H]2CCN3CC2CCOCC2)cs1.O=C(O)C(F)(F)F", "Percent Effect": -14.82}, {"smiles": "O=C(c1ccon1)N1CCc2ncnc(NCc3cccnc3)c2CC1", "Percent Effect": 1.572}, {"smiles": "Cc1ncc2c(n1)CN(CCCc1ccccc1)CC2", "Percent Effect": 3.621}, {"smiles": "CN1CC(=O)N(c2cccc(F)c2)CC12CCN(S(C)(=O)=O)C2.O=C(O)C(F)(F)F", "note": "(configuration not stated)", "Percent Effect": -1.241}, {"smiles": "O=C(O)C(F)(F)F.O=C(c1cnccn1)N1CCCC2(CCN(c3ccccn3)C2)C1", "note": "(configuration not stated)", "Percent Effect": -26.38}, {"smiles": "Cl.NC(CNS(=O)(=O)Cc1cccc2cccnc12)c1ccccc1", "note": "(configuration not stated)", "Percent Effect": -15.27}, {"smiles": "CN(C)C1CCN(C(=O)c2cc(-c3ccn(C)n3)n3ccccc23)CC1.O=C(O)C(F)(F)F", "Percent Effect": 44.75}, {"smiles": "COCC(=O)N1CCCCC1c1ccnc(Nc2cnccn2)n1", "note": "(configuration not stated)", "Percent Effect": -6.25}, {"smiles": "CNC(=O)c1cccc(CNC(C)c2cc(Cl)ccc2OC)c1", "note": "(configuration not stated)", "Percent Effect": -13.72}, {"smiles": "Cc1ccc(CC(=O)N2CC[C@@H]3CN(CCN(C)C)CCO[C@@H]3C2)cc1.O=C(O)C(F)(F)F.O=C(O)C(F)(F)F", "Percent Effect": -3.479}, {"smiles": "Cl.O=C(Nc1nc2c(s1)CNCC2)NC1CCCC1", "Percent Effect": 102.9}, {"smiles": "CC(C)(C)c1n[nH]cc1CNCC1CCN(CC(F)(F)F)C1.Cl", "note": "(configuration not stated)", "Percent Effect": -7.348}, {"smiles": "CCS(=O)(=O)NCC(=O)N1CC2(CCCC2)c2c(F)cccc21", "Percent Effect": 17.06}, {"smiles": "CS(=O)(=O)NC1CCN(C(=O)c2cc3ccccc3s2)C1", "note": "(configuration not stated)", "Percent Effect": 0.7353}, {"smiles": "CN(C)C(CNC(=O)c1cc2c([nH]c1=O)CCCC2=O)c1ccsc1", "note": "(configuration not stated)", "Percent Effect": -5.178}, {"smiles": "Cc1cc(C(F)(F)F)nc(CCNC(C)Cn2cncn2)n1", "note": "(configuration not stated)", "Percent Effect": 16.73}, {"smiles": "CCN1C[C@H]2[C@@H](C1)N(S(=O)(=O)c1ccccc1)CC[C@H]2OC.O=C(O)C(F)(F)F", "Percent Effect": 4.433}, {"smiles": "NC(=O)N1CCCC(C(=O)NCc2ccccc2OC(F)(F)F)C1", "note": "(configuration not stated)", "Percent Effect": 35.38}, {"smiles": "Cc1noc([C@@H]2C[C@H](NC(=O)Nc3ccccc3)CN2C)n1", "Percent Effect": -29.39}, {"smiles": "CN(Cc1nc(COc2ccccc2)no1)CC1Cc2ccccc2O1", "note": "(configuration not stated)", "Percent Effect": 29.18}, {"smiles": "O=C(C1CCC1)N1CC[C@H](O)[C@@H]1Cc1cccnc1.O=C(O)C(F)(F)F", "Percent Effect": 0.09339}, {"smiles": "O=C1N(Cc2ccc(F)c(F)c2)CCCC12CCN(C1CCSCC1)C2", "note": "(configuration not stated)", "Percent Effect": 39.79}, {"smiles": "Cc1ccccc1CNC(=O)Cc1c(C)nc2cc(=O)[nH]n2c1C", "Percent Effect": 17.46}, {"smiles": "CCn1ncc2c1C(COC)N(C(=O)c1cccs1)CC2.O=C(O)C(F)(F)F", "note": "(configuration not stated)", "Percent Effect": 19.39}, {"smiles": "Cc1ccc(-n2nnc(C(=O)NCC3CCCCC3)n2)cc1", "Percent Effect": 10.71}, {"smiles": "COc1ccc(CN(C)C(=O)c2nnc(CN(C)C)o2)cc1", "Percent Effect": -15.5}, {"smiles": "Cc1ccc(CN(Cc2ncc[nH]2)C2CC(C)(C)NC(C)(C)C2)o1.O=C(O)CC(O)(CC(=O)O)C(=O)O", "Percent Effect": 28.54}, {"smiles": "CCCC1CCCN(Cc2csc(-c3cnn(C)c3)n2)CC1", "note": "(configuration not stated)", "Percent Effect": 101.6}, {"smiles": "CC(C)(C)c1nc(CNC2CCCN(c3cccnn3)C2)no1", "note": "(configuration not stated)", "Percent Effect": 53.11}, {"smiles": "O=C(c1ccccc1)N1CC[C@H]2C[C@@H](c3nnc(C4CC4)o3)O[C@@H]2C1", "Percent Effect": 48.55}, {"smiles": "CCc1nc(CN2CCCN(C(=O)c3cnc[nH]3)CC2)cs1", "Percent Effect": 30.64}, {"smiles": "COCc1nc(-c2ccnc(N3CCNCC3)n2)no1.Cl.Cl", "Percent Effect": 24.05}, {"smiles": "Cc1nc2ccccc2nc1CN1CCCCC1Cn1cccn1", "note": "(configuration not stated)", "Percent Effect": 5.148}, {"smiles": "O=S(=O)(NCCNc1cc(-n2cccc2)ncn1)c1cccs1", "Percent Effect": 9.38}, {"smiles": "Cc1sc2c(C3CCNCC3)nc(Nc3cccc(F)c3)n2c1C.Cl", "Percent Effect": 26.64}, {"smiles": "Cc1csc(CCNCc2cnc3c(c2)c(C)nn3C)n1.Cl", "Percent Effect": 6.139}, {"smiles": "Cn1cccc1C(=O)N1CCO[C@@H]2CN(Cc3nccs3)C[C@@H]2C1.O=C(O)C(F)(F)F", "Percent Effect": -1.358}, {"smiles": "CN(C)CCOCC1CN(Cc2cccc(F)c2)Cc2nccn2C1.O=C(O)C(F)(F)F.O=C(O)C(F)(F)F", "note": "(configuration not stated)", "Percent Effect": -23.51}, {"smiles": "CCN1CCC(N2CCC(C(=O)N(C)C)CC2)CC1.O=C(O)C(F)(F)F.O=C(O)C(F)(F)F", "Percent Effect": 2.155}, {"smiles": "CC(=O)N1CCCC1c1csc(Nc2cnccn2)n1", "note": "(configuration not stated)", "Percent Effect": -5.066}, {"smiles": "CCCC1CN(CC(C)C)C(=O)c2cccnc2O1", "note": "(configuration not stated)", "Percent Effect": -5.035}, {"smiles": "COc1ccc(C(C)NCc2ccsc2)cc1Cn1cccn1", "note": "(configuration not stated)", "Percent Effect": -10.38}, {"smiles": "Cc1nc(N2CCCC2)nc2c1CCN(Cc1ccoc1)CC2.O=C(O)C(F)(F)F", "Percent Effect": 64.12}, {"smiles": "Cc1cnn(CC2CCCCN2Cc2nc(N)c3ccccc3n2)c1", "note": "(configuration not stated)", "Percent Effect": 92.62}, {"smiles": "O=C(c1ccoc1)N1CCc2ncnc(NCc3ccccn3)c2CC1", "Percent Effect": 62.71}, {"smiles": "CCOC(=O)CNC(=O)C1OC(c2ccccc2)=NN1C(C)=O", "note": "(configuration not stated)", "Percent Effect": 54.14}, {"smiles": "CCCNCc1ncc(C)c(OC)c1C", "Percent Effect": -10.29}, {"smiles": "Cc1ccc2nc(C3CCCN3Cc3scnc3C)[nH]c2c1", "note": "(configuration not stated)", "Percent Effect": 1.494}, {"smiles": "CC(=O)c1cc(CN2C[C@H]3CC[C@@H]2CN(S(C)(=O)=O)C3)cs1", "Percent Effect": 74.41}, {"smiles": "COc1cccc(CN2CCCC2c2cncc(Nc3nncs3)n2)c1", "note": "(configuration not stated)", "Percent Effect": 104.6}, {"smiles": "CNC(C(=O)OC)c1cc(F)ccc1F.Cl", "note": "(configuration not stated)", "Percent Effect": 1.092}, {"smiles": "CNC(=O)[C@H]1C[C@@H]2CN(Cc3cccc(C)c3)C[C@H]1O2.O=C(O)C(F)(F)F", "Percent Effect": 19.67}, {"smiles": "Fc1cnc(N2CCCC3(COCCN(c4nccs4)C3)C2)nc1.O=C(O)C(F)(F)F.O=C(O)C(F)(F)F", "note": "(configuration not stated)", "Percent Effect": 4.049}, {"smiles": "CCc1noc(CS(=O)(=O)CC=C(C)C)n1", "Percent Effect": 29.3}, {"smiles": "Clc1ccc2cccnc2c1CN1CCCC1Cn1cncn1", "note": "(configuration not stated)", "Percent Effect": 52.22}, {"smiles": "COc1ccc(Oc2ncccc2C(F)(F)F)cc1CN1CCCC1", "Percent Effect": 7.068}, {"smiles": "Cc1nnsc1CN1C[C@H]2CC[C@@H]1CN(Cc1ccccn1)C2", "Percent Effect": -2.005}, {"smiles": "Cc1cccc(CNC(Cc2ccsc2)c2nc(C)c(C)s2)n1.Cl", "note": "(configuration not stated)", "Percent Effect": 106.6}, {"smiles": "O=C(O)C(F)(F)F.c1ccc(N2CCC3(CCCN(c4ncccn4)C3)C2)nc1", "note": "(configuration not stated)", "Percent Effect": -26.18}, {"smiles": "CN1CCCC(c2cccc(-c3cccc(Cl)c3)n2)C1", "note": "(configuration not stated)", "Percent Effect": -13.07}, {"smiles": "COc1cccc(CN2CCCC2c2c(C)nn(C)c2C)c1", "note": "(configuration not stated)", "Percent Effect": 27.85}, {"smiles": "COc1ccc(CN2CCn3cccc3C2C)cc1F", "note": "(configuration not stated)", "Percent Effect": 13.47}, {"smiles": "COCCN(C/C=C/c1ccccc1)Cc1ccccn1", "Percent Effect": 61.37}, {"smiles": "Cc1nc(-c2ccc(F)c(F)c2)cc(C2CCNCC2)n1.Cl", "Percent Effect": -7.049}, {"smiles": "c1cnc(N2CCC(c3n[nH]c4ncccc34)C2)nc1", "note": "(configuration not stated)", "Percent Effect": -8.956}, {"smiles": "OCC1CCN(c2ccc(NCc3ccsc3)nc2)CC1", "Percent Effect": 11.8}, {"smiles": "CC(C)c1nc(CC(=O)Nc2nc(CN3CCCCCC3)cs2)cs1", "Percent Effect": 104.4}, {"smiles": "Cn1cnc(S(=O)(=O)N2CC3(CCN(CC4CC4)C3)C2)c1.O=C(O)C(F)(F)F.O=C(O)C(F)(F)F", "Percent Effect": 2.143}, {"smiles": "COCC(=O)N1CCCCC1c1ccnc(Nc2ncc(C)s2)n1", "note": "(configuration not stated)", "Percent Effect": -16.88}, {"smiles": "Cn1cc2c(n1)C(CNCc1ccco1)OCC2.O=C(O)C(F)(F)F.O=C(O)C(F)(F)F", "note": "(configuration not stated)", "Percent Effect": -43.95}, {"smiles": "CCC(CO)N(Cc1ccccn1)C(=O)c1ccc(=O)[nH]c1", "note": "(configuration not stated)", "Percent Effect": 1.592}, {"smiles": "O=C1NCCCc2[nH]c(Cc3cccc(Cl)c3)nc21", "Percent Effect": 2.952}, {"smiles": "Cc1cc(N2CCC(CO)(CC3CCCCO3)CC2)c2ccccc2n1", "note": "(configuration not stated)", "Percent Effect": -3.721}, {"smiles": "Cc1cccc(CN2CC[C@H]3O[C@H](C(=O)Nc4cnccn4)CC[C@H]32)n1.O=C(O)C(F)(F)F.O=C(O)C(F)(F)F", "Percent Effect": -10.98}, {"smiles": "Cn1c(CCN2CCN(CCc3ccccc3)CC2)nc2ccccc21", "Percent Effect": 5.82}, {"smiles": "Cl.O=C(C1CC1)N1CCOC2(CCNCC2)C1", "Percent Effect": 27.3}, {"smiles": "CC1CN(CC(=O)NC2CCCC2)CCN1c1ccc2nncn2n1", "note": "(configuration not stated)", "Percent Effect": 176.2}, {"smiles": "NC(=O)c1ccc(S(=O)(=O)NCCc2ccccn2)cc1", "Percent Effect": 2.755}, {"smiles": "CC(C)[C@H](N)C(=O)N1CCCC(C2=Nc3ccccc3S(=O)(=O)N2)C1.Cl", "note": "(some centres not stated)", "Percent Effect": 13.38}, {"smiles": "Cc1csc(NC(=O)c2cnc(C3CCCN3)cn2)n1.Cl", "note": "(configuration not stated)", "Percent Effect": 82.89}]}]}
